Data published in PubChem BioAssay AID504652 (National Center for Advancing Translational Sciences (NCATS), 2011).
Where “and” joins values, the source holds several entries; their conditions need not be identical. Equal entries are not always repeated. Hit rate of the full screen: of about 360,000 compounds, about 11,000 (3.1%) were called active. For the sample, actives were picked, then their nearest neighbours and some compounds at random. Unmarked numbers belong to inactive results. Cut-off read from the data, not from the text of the source: active = activity change below about -30%; inactive = the rest.

Each compound was assayed against D(1A) dopamine receptor (Homo sapiens) (UniProt P21728) (assay: Antagonist of Human D 1 Dopamine Receptor: qHTS). Conditions: HEK293 TREx D1 cells, calcium flux, dopamine EC80; at 10 µM; stronger effect = lower value.
How it was run: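 HEK293 T-REx cells expressing inducible, force-coupled D1 receptor; no-wash Ca dye, 30–90 min RT. Cmpd → 180 s read at 1 Hz → EC80 DA → 180 s read.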
% is set by controls: 0 for no effect and ±100 for the full control effect.

Chain of D(1A) dopamine receptor (Homo sapiens) (P21728 whole entry, looked up): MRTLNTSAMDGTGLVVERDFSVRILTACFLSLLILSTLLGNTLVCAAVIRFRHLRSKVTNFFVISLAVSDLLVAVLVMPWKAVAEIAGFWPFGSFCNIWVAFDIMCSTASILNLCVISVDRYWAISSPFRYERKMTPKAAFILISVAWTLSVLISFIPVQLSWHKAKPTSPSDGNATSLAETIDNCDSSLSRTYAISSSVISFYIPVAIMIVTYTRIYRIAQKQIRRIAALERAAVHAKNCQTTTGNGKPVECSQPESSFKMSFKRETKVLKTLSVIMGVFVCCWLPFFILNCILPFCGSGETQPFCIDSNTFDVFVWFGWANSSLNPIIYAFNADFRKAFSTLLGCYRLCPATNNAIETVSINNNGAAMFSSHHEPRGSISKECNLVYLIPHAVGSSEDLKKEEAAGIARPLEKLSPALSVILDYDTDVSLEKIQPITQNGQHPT

| Structure (SMILES) | activity change, negative = inhibition |
| --- | --- |
| CCc1ccccc1N(C)C(=O)C1CCCN(c2ncnc3onc(-c4ccc(F)cc4)c23)C1 (centres undefined) | -2.86% |
| Cc1nc(N2CCOCC2)c2c(C(=O)NCc3cccc(Cl)c3)c(C)oc2n1 | 6.25% |
| CCc1ccc(C(CNc2nc(C(F)(F)F)nc3ccccc23)N(C)C)cc1 (centres undefined) | 26.8% |
| Cc1cccc(NC(=S)NCCc2ccc(F)cc2)c1C | -6.25% |
| Cc1ccccc1NC(=O)Cc1nc(COC(=O)c2cccnc2Cl)cs1 | -12% |
| CN(c1cccc(NC(=O)c2ccc(CN3CCc4ccccc4C3)cc2)c1)S(C)(=O)=O | -37.7% (active) |
| CCOc1ccccc1CNC(=O)C1CCCN(S(=O)(=O)c2ccc3c(ccn3C)c2)C1 (centres undefined) | -27.8% |
| Cc1cc(C)cc(NC(=O)CCCc2nc(-c3ccccc3Cl)no2)c1 | 5.87% |
| Cc1ccccc1-c1nc2cc(NC(=O)c3cccc(OCCC(C)C)c3)ccc2o1 | 0.754% |
| CCc1cccc(NC(=O)c2cc(-c3ccccc3)n[nH]2)c1 | -7.87% |
| Cc1cc(/C=C(/C#N)C(=O)Nc2ccc(Cl)cc2)c(C)n1-c1cccnc1 | -14.3% |
| Cn1c(=O)oc2cc(S(=O)(=O)N3CCC(C(=O)Nc4ccc(OC(F)(F)F)cc4)CC3)ccc21 | -36.4% (active) |
| CC(CNc1ccc([N+](=O)[O-])cc1)NC(=O)c1ccccc1Br (centres undefined) | -2.12% |
| COc1ccc(C(=O)COC(=O)c2ccc([N+](=O)[O-])s2)cc1OC | 3.97% |
| Cc1cccc(CNS(=O)(=O)c2ccc(-c3cnc(C4CC4)o3)cc2)c1 | -9.2% and -2.23% |
| COc1cc2nc(NCC(C)c3ccccc3)n3nc(-c4ccccc4)nc3c2cc1OC (centres undefined) | -4.86% |
| CCc1ccc(S(=O)(=O)c2nnn3c2nc(N2CCN(CC)CC2)c2sccc23)cc1 | 8.88% |
| Cc1ccc(OCc2nc(C#N)c(N3CCCC3)o2)cc1 | -1.06% |
| CCCc1cc(C(=O)Nc2ccc(C(=O)OC)cc2)cs1 | -31.2% (active) |
| O=C(NCC1CCCO1)c1ccc(S(=O)(=O)Nc2ccc(F)cc2)cc1 (centres undefined) | -8.93% |
| COc1cc(NS(=O)(=O)c2ccc(NC(=S)NC(=O)c3ccc(Br)cc3)cc2)ncn1 | -8.88% |
| COc1cc(OC)cc(C(=O)NCCSCc2ccco2)c1 | 4.54% |
| Cc1cc(Cl)c(S(=O)(=O)NCC2CCCO2)cc1OCC(N)=O (centres undefined) | -3.64% |
| CCc1nc(-c2cc(S(=O)(=O)N3CCN(c4ccc(OC)cc4)CC3)ccc2OC)no1 | -58.8% (active) |
